# Bioassay records deposited in PubChem by National Center for Advancing Translational Sciences (NCATS).
# JMJD2A Tudor inh: JMJD2A Tudor domain (human) inhibition; AlphaScreen JMJD2A-Tudor / H3K4me3 peptide binding; Potency, µM (doses to about 114 µM), for the others: top-dose activity change, negative = inhibition, most hits filed as inhibitors; AID 504339; O75164; 390,000 compounds, 4.4% hits; further: potency means the concentration at half of the fitted maximal effect; on the % scale 0 is the no-effect control and ±100 the full control effect; nearly all actives have a fitted effect of over 50% in size
# G9a inh: G9a (human) methyltransferase inhibition | Potency, µM (titrated, usually from 102 µM), for inactives: top-dose activity, negative = inhibition, hits mostly inhibitors | 350,000 compounds, 8.8% hits | G9a H3K9 monomethylation, AlphaScreen, 2 h; further: potency means the concentration at half of the fitted maximal effect; on the % scale 0 is the no-effect control and ±100 the full control effect; nearly all actives have a fitted effect of over 75% in size
#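 Methyltransferase reactions run at room temperature for 2 h (20 nM enzyme, 500 nM biotin-H3K9 peptide, 20 uM SAM) after a 15 min compound preincubation; product detected by AlphaScreen beads and anti-H3K9me1 antibody.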
# Six1-Eya2 inh: Six1/Eya2 interaction inhibition. AlphaScreen GST-Six1/His-Eya2 binding, biochemical; hits give low values. activity change, % (no concentration beside the values). 360,000 compounds, 0.56% hits. AID 651725; in the data active means activity change below about -65%; inconclusive means mostly about -30% to -63%; further: on the % scale 0 is the no-effect control and ±100 the full control effect
# Target sequence (O00167 whole entry, looked up): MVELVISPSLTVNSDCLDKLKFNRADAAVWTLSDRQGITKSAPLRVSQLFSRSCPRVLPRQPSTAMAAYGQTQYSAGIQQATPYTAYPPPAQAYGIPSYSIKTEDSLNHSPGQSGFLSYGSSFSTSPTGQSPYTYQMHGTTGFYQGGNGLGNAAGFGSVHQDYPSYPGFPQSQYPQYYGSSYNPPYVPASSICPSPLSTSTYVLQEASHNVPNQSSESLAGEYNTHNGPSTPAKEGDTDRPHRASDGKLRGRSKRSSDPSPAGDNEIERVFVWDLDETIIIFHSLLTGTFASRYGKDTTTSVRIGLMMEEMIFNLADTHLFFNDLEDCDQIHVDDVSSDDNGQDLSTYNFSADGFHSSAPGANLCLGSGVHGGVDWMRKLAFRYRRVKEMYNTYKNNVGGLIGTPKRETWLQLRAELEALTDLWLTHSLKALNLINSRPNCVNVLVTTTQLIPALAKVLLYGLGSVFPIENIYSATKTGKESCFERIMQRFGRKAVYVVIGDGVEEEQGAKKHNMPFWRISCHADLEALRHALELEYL
# Target sequence (Q15475 whole entry, looked up): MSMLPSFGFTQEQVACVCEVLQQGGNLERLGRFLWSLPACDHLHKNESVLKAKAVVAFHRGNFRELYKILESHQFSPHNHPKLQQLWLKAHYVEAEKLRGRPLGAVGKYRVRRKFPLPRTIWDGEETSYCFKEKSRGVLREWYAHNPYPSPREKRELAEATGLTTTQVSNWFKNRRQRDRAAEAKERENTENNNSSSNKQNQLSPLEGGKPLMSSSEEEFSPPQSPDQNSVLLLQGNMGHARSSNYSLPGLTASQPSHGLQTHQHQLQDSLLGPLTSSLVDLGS
#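 Compounds are tested against tagged Six1 and Eya2 proteins bridged by glutathione donor and nickel acceptor beads; after a one-hour incubation at 37 °C without light, AlphaScreen emission is recorded.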
# CtBP-E1A blk: blocks the CtBP interaction with E1A | AlphaScreen GST-E1A/His-CtBP binding, 1536-well; hits give low values | activity change, % (no concentration beside the values) | 340,000 compounds, 0.49% hits; in the data active means activity change below about -65%; inconclusive means mostly about -30% to -63%; further: on the % scale 0 is the no-effect control and ±100 the full control effect
#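 AlphaScreen with 125 nM GST-E1A and 125 nM His-CtBP (5X stocks) in Tris pH 8.0, 300 mM NaCl, BSA, Tween 20, TCEP. Compounds preincubated 2 h at 37 deg C, then glutathione donor/nickel acceptor beads added for 1 h at 37 deg C in dark.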
# HP1b chromo inh: blocks HP1-beta chromodomain binding to methylated histone tails; P83916; AlphaScreen HP1-beta / biotin-H3K9me3 peptide binding; Potency, µM (series often up to 114 µM), for inactives: at the highest dose activity change, negative = inhibition, usual class: inhibitors; 390,000 compounds, 0.56% hits; AID 540317; further: potency means the concentration at half of the fitted maximal effect; nearly all actives have a fitted effect of over 70% in size
#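 AlphaScreen: HP1-beta (50 nM) preformed 30 min with biotin-H3(1-18)K9me3 peptide (50 nM) in PBS pH 7.4, 0.01% Tween-20. Compound added for 30 min at RT, then streptavidin donor/nickel chelate acceptor beads (10 ug/mL) for 30 min.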
# BAZ2B block: BAZ2B (human) inhibition; Q9UIF8; AlphaScreen BAZ2B-H3K14Ac peptide displacement; Potency, µM (series often up to 114 µM), for the others: at the top dose activity change, negative = inhibition, most hits filed as inhibitors; 360,000 compounds, 4.4% hits; AID 504333; further: potency means the concentration at half of the fitted maximal effect; on the % scale 0 is the no-effect control and ±100 the full control effect; nearly all actives have a fitted effect of over 60% in size
#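 Inhibition is scored as reduced AlphaScreen emission. The BAZ2B/b-H3(5-23)K14Ac complex (50 nM each) in PBS pH 7.4, 0.01% Tween-20 meets compound (up to 110 uM) for 30 min at RT before bead addition.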
# The depositor's hits bear a star; ? = inconclusive; / = no result given; [ ] = dose if it differs, or a comment. A selection: hits, their analogues and other compounds. The true share with any hit is near 10%. Unless noted, the call rests on the fitted dose curve; in most records, active means well fitted inhibition curve with a large enough effect; inconclusive means small, poorly fitted or top-dose-only effect; inactive means no such curve, though single readings can be large or run the other way.
SMILES,JMJD2A Tudor inh,G9a inh,Six1-Eya2 inh,CtBP-E1A blk,HP1b chromo inh,BAZ2B block
Cc1cc(C(=O)COc2cccc3cccnc23)c(C)n1C,-12%[57.1 µM],2.8µM*,?,?,-15%,11µM*
COC(=O)CN1C(=O)[C@H]2[C@@H](c3ccc(C)o3)N3C(=O)CN(Cc4ccccc4)C(=O)[C@@]3(C)[C@H]2C1=O,-22%,45µM*,5,/,37%,-22%
Nc1ncnc2c1ncn2[C@@H]1O[C@H](CO)[C@H](O)[C@H]1O,/,28%[12.7 µM],/,/,/,/
CC(=O)n1c2c(c3ccccc31)OC(N)=C(C#N)C2c1ccc(C(C)C)cc1 (stereo not given),-35%,?,-4,8,10%,-39%[57.1 µM]
CCN(CC)C(=O)CSc1nc2c(sc(=S)n2CC)c(=O)n1-c1ccccc1,-12%,?,-2,5,25%,0%
COc1cc(F)cc(F)c1[S+](=O)([O-])N1CCN([S+](=O)([O-])c2ccc3c(c2)OCCO3)CC1,-2%,/,/,/,/,/
CCOc1ccc(-c2c(=O)n(OCc3ccccn3)c3ccccc3[n+]2[O-])cc1,-5%,17%,0,2,17%,-9%
CCOc1ccccc1-n1ccnc(NCc2ccc(F)cc2)c1=O,-25%,-39%[59 µM],/,/,-9%,-38%
Cc1cc(-c2nc3ncccc3o2)ccc1NC(=O)c1ccc(Cl)cc1,-7%,0%[59 µM],/,/,35%,-4%
COc1ccc(-n2c(=O)c3ccccc3n(Cc3ccccc3C)c2=O)c(OC)c1,-20%,-3%[59 µM],/,/,10%,-10%
COc1ccc(NC(=S)NNc2ccc(C(=O)O)cc2)cc1,-33%,79µM*,-2,-3,?,10%
Cc1cc2nn(-c3cccc4ccccc34)nc2cc1N,2%[57.1 µM],3.5µM*,-1,2,20%,?
O=C(NN1S(=O)(=O)c2ccccc2S1(=O)=O)c1ccc(Br)cc1,-12%,?,7,-2,65%,50µM*
Cc1ccc(C)c(Nc2nnc(-n3nc(C)cc3C)c3ccccc23)c1,-3%,-5%[59 µM],/,/,12%,-3%
COc1ccc(N=C2SC(C(=O)N3CCN(c4ccc([N+](=O)[O-])cc4)CC3)CC(=O)N2C)cc1 (stereo not given),-12%,/,-13,-1,21%,?
O=C(Nc1ccccc1)C1CCN(c2nccs2)CC1,3%,50µM*,0,1,-16%,-28%
O=C(CSc1ccc(-c2ccccn2)nn1)Nc1nccs1,2.5µM*,40%,?,?,16%,-9%
CN(C)S(=O)(=O)c1cccc(NC(=O)c2ccncc2)c1,-19%,0%[59 µM],5,-8,2%,3%
COc1ccc(NS(=O)(=O)c2cc3[nH]c(=O)c(=O)[nH]c3cc2C)cc1Cl,-18%,-30%[59 µM],/,/,17%,-15%
CCN(CC)C(=O)CSc1nnc(COc2ccccc2)n1CC,-7%,?,1,2,20%,1%
CC1=N/C(=C/c2ccco2)C(=O)O1,?,28µM*,-8,1,-1%,/
Nc1nonc1C(=O)N/N=C/c1ccc(-c2cccc(C(=O)O)c2)o1,/,32µM*,/,/,/,?
Cc1cc(C)c(NC(=O)c2c[nH]c(=S)n2-c2ccc(F)cc2)c(C)c1,?,2.8µM*,4,/,28%,-21%
Cc1cnc(C(=O)OCC(=O)NC(=O)c2ccccc2)cn1,-14%,45µM*,4,-2,10%,?
C/C(=N\NC(=O)c1cccc([N+](=O)[O-])c1)c1ccco1,-14%,14%,-2,-8,6%,-4%
SMILES,JMJD2A Tudor inh,G9a inh,Six1-Eya2 inh,CtBP-E1A blk,HP1b chromo inh,BAZ2B block
Cc1ccc(NC(=O)CNc2ccccc2N2CCCC2=O)cc1S(=O)(=O)N1CCOCC1,-10%,45µM*,2,-22,13%,7%
COc1ccc(CNc2ccc3cn[nH]c3c2)c(OC)c1OC,?,8.9µM*,-22,-30,-4%,?
Cc1ccccc1Nc1c(-c2ccncc2)nc2ccc(Cl)cn12,-4%,-3%,8,4,53%,-22%
COc1cc(OC)cc(C(=O)Nc2ncn[nH]2)c1,-34%,22%[2.33 µM],-3,2,34%,?
C/C=C/c1ccc(OCC(=O)OCC)c(OC)c1,-9%,-8%[59 µM],0,2,21%,8%
O=C(CCl)NC1CCCc2ccccc21 (stereo not given),50µM*,6%,0,1,-11%,4%
COc1cc(OC)cc(-c2nnc(Sc3ccc(C=O)cc3[N+](=O)[O-])o2)c1,/,25µM*,/,/,/,?
CCOC(=O)c1c(-c2ccco2)csc1N,?,18µM*,-8,0,?,-13%
O=C(O)/C=C/C(=O)Nc1ccc(Oc2ccccc2)cc1,-12%,/,1,0,24%,-23%
CCOc1cc(C(=O)Nc2ncn[nH]2)cc(OCC)c1OCC,-33%,13%,-3,0,10%,56µM*
O=C(CSCc1ccccc1Cl)Nc1ccc(C(=O)O)cc1,-9%,11%[0.501 µM],15,-3,29%,3%
CC1CCc2c(nc3ncnn3c2N2CC(C)OC(C)C2)C1 (stereo not given),15%,1%[2.33 µM],0,-2,27%,23%
N#Cc1c(NC(=O)c2ccc(Cn3cc(Br)cn3)o2)sc2c1CCCCC2,-31%,13%,-4,9,23%,11%[57.1 µM]
CC(C)(C)C#CCn1c(/C=[N+](\[O-])C2CCCCC2)nc2ccccc21,?,/,-3,0,24%,50µM*
COc1ccc2c(c1)/C(=N/OC(=O)c1cccs1)CCC2,44%,70%[59 µM],16,14,72%,23%
COc1ccc(-c2nc(-c3ccccc3)c(-c3cc([N+](=O)[O-])ccc3C)[nH]2)cc1OC,-18%[11.4 µM],?,-29,-26,?,45µM*
COc1ccc(N(CC(=O)NC2CCS(=O)(=O)C2)S(=O)(=O)c2ccc(Cl)c(Cl)c2)cc1 (stereo not given),-13%,50µM*,6,-6,7%,14%
O=C(O)CC(NCc1ccco1)C(=O)OCC1CCCO1 (stereo not given),?,7.9µM*,-4,3,17%,50µM*
